Screening results as filed in PubChem.
Vc quorum ag = inducers of Vibrio cholerae quorum light production without autoinducers. activation, % at 18.7 µM. 350,000 compounds, 0.16% hits. V. cholerae BH1578 lux reporter, luminescence, 6 h; in the data active = activation mostly above about 9.7%, no sharp cut-off
CCHF vOTU inh = blocks the CCHF virus ovarian tumor domain protease | CCHFV vOTU protease, Pep-AMC fluorescence | inhibition, % at 11.5 µM | 370,000 compounds, 0.55% hits | AID 651958; in the data active = inhibition above about 30%
MazF activator = activators of E. coli MazEF toxin-antitoxin RNase; P0AE70; FAM/BHQ RNA-DNA oligo cleavage fluorescence, 5 h; activation, % at 20 µM; 350,000 compounds, 0.32% hits; AID 504720; in the data active = activation above about 50%
Target sequence (P0AE70 whole entry, looked up): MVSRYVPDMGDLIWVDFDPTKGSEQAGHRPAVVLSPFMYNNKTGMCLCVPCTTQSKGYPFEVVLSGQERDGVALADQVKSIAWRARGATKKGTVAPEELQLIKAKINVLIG
DUSP3 inh = inhibitors of human VHR1 phosphatase (DUSP3); P51452; recombinant VHR phosphatase, pNPP absorbance; inhibition, % at 13.3 µM; 290,000 compounds, 0.52% hits; AID 1654; in the data active = inhibition above about 50%
Target sequence (P51452 whole entry, looked up): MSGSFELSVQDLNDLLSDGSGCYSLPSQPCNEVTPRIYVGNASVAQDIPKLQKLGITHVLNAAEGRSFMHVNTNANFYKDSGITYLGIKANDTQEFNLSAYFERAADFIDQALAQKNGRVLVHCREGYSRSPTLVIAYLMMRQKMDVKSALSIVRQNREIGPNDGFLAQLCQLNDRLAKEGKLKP
PrPC TRFRET = inhibitors of human cell surface prion protein PrPC; P04156; 370,000 compounds, 0.43% hits; inhibition, % at 13.8 µM; TR-FRET read-out; in the data active = inhibition above about 24%
Yp Topo-I inh = Y. pestis Topo-I inhibition via cleavage products. AID 504884. activity, % at 10 µM. 360,000 compounds, 0.064% hits. Y. pestis Topo-I cleavage product accumulation, plate reader; in the data active = activity above about 50%, passing the limit was not always enough
Hits are given with their value; - = inactive; . = no result given. Sampled rows, rich in hits. Any-hit rate of the full collection: about 1.8%.

SMILES | Vc quorum ag | CCHF vOTU inh | MazF activator | DUSP3 inh | PrPC TRFRET | Yp Topo-I inh
CC(=O)Nc1c(-c2ccc(C(F)(F)F)cc2)nc2ncccn12 | . | - | . | . | - | .
COc1ccc(C(=O)/C=C2/Sc3cc4c(cc3N2C)OCO4)cc1 | - | - | - | - | - | -
Cc1[nH]n(-c2ccccc2)c(=O)c1C=Nc1ccc2[nH]c(=O)[nH]c2c1 | - | - | 90.0 | - | - | -
Cc1cccc(-n2c(C)cc(C=C3C(=O)c4ccccc4C3=O)c2C)c1 | - | - | 596.6 | - | - | -
CSC1SCC2C(=O)N(C)C(C(C)C)C(=O)OCC(NC(=O)c3cnc4ccccc4n3)C(=O)NC(C)C(=O)N(C)C1C(=O)N(C)C(C(C)C)C(=O)OCC(NC(=O)c1cnc3ccccc3n1)C(=O)NC(C)C(=O)N2C (centres undefined) | - | - | - | . | 26 | -
Cc1cccc(N2C(=O)c3cccc4c(N)ccc(c34)C2=O)c1 | - | - | - | - | - | -
O=C(NCCc1cccc(F)c1)c1cc2ccccn2n1 | . | - | . | . | - | .
O=C(NC1CCN(S(=O)(=O)c2ccc(F)cc2)CC1)c1ccc(F)cc1 | - | - | - | 55.7 | - | -
Cc1ccccc1CC(=O)N1CCC(n2nnc3ncccc32)CC1 | . | - | . | . | - | .
COc1ccc(CCNC(=O)CC(C)S(=O)(=O)c2ccc3c(c2)NC(=O)CO3)cc1OC (centres undefined) | - | - | - | 59 | - | -
CNc1ccc(/C=C(\C#N)C(=O)Nc2ccccn2)cc1[N+](=O)[O-] | - | - | 140.6 | - | - | -
CC1CCCCN1C(=O)COC(=O)C1CCN(S(=O)(=O)c2ccc3c(c2)OCCO3)CC1 (centres undefined) | - | - | - | . | - | -
CCOC(=O)c1sc(-c2ccc(Br)cc2)cc1N | - | - | - | - | - | -
CCOC(=O)c1ccccc1NC(=O)COC(=O)C(CC)Oc1ccccc1 (centres undefined) | - | - | - | . | - | -
Cc1ccsc1C(=O)NCc1ccccc1Cl | - | - | - | 58.5 | - | -
CCC(Sc1nc(-c2cccc(OC)c2)c(C#N)c(=O)[nH]1)C(=O)Nc1nnc(C(C)C)s1 (centres undefined) | - | - | - | - | - | -
CC(Oc1cccc(Cl)c1)C(=O)Nc1cc(S(=O)(=O)N2CCOCC2)ccc1N1CCCCC1 (centres undefined) | - | - | - | . | - | 71
CNC(=O)COc1coc(CN2CCN(Cc3ccccc3)CC2)cc1=O | - | - | - | - | - | -
O=Cc1sc(Nc2ccccc2)nc1Cl | - | - | - | - | - | -
CN(CCCNC(=O)C1CCC(CNS(=O)(=O)c2ccccc2)CC1)Cc1ccccc1 (centres undefined) | - | - | - | 56 | - | -
O=C(N/N=C/c1cc([N+](=O)[O-])ccc1O)c1cccc2cc[nH]c12 | - | - | - | - | - | -
CCCNC(=O)Cn1c(=O)/c(=C\c2ccc(-c3cccc([N+](=O)[O-])c3)o2)s/c1=C\C(=O)C(C)(C)C | - | - | 175 | - | - | -
COC(=O)[C@]12C[C@H](CC(=O)NCCC(C)C)C(=O)N(Cc3ccco3)C1=C[C@H](C(C)(C)C)O[C@@H]2C | . | - | . | . | - | .
Cc1nn(Cc2c(F)cccc2Cl)c(C)c1NC(=O)C1CC1 | - | - | - | 51 | - | -
CCOC(=O)[C@]12CCCCC/C=C\1N(CCc1ccc(Cl)cc1)C(=O)[C@H]2CC(=O)N1CCSCC1 | . | - | . | . | - | .
SMILES | Vc quorum ag | CCHF vOTU inh | MazF activator | DUSP3 inh | PrPC TRFRET | Yp Topo-I inh
Nc1ccc2c(c1)C/C(=C/c1ccco1)C2=O | - | - | - | 72 | - | -
C=CCn1c(COc2ccccc2)nnc1SCC(=O)c1ccc(-c2ccccc2)cc1 | . | - | . | . | - | .
Cc1ccc(C)c(NC(=O)c2cc(-c3ccc(Cl)cc3)nc3ccccc23)c1 | . | - | . | . | - | .
CCc1ccc(N(C(=O)CNC(=O)c2ccco2)C(C(=O)NCC2CCCO2)c2ccccc2)cc1 (centres undefined) | - | - | - | - | - | -
O=C(Nc1ccccc1)c1ccc(NCC2CCCO2)c([N+](=O)[O-])c1 (centres undefined) | - | - | - | - | - | -
CN[C@H]1C[C@H]2c3cc(-c4ccccc4C)ccc3CCN2C[C@H]1[C@H](C)O | . | - | . | . | - | .
C(=Cc1c[nH]c2ccccc12)c1nccc2ccccc12 | - | - | 113 | . | - | -
c1ccc(Cn2nnc3c(N4CCN(Cc5ccc6c(c5)OCO6)CC4)ncnc32)cc1 | - | - | - | 51.4 | - | -
Cc1cc2cc(CNC(=O)CC(C)C)ccc2n1C | - | - | - | 55 | - | -
CCOC(=O)CC[C@H]1CC[C@]2(CCCN(C(=O)C(C)(C)C)C2)O1 | . | - | . | . | - | .
CCc1ccc(N=C2NC(=O)/C(=C/c3cc(Br)c(OCC(=O)O)c(OC)c3)S2)cc1 | - | - | - | . | - | -
O=C(N/N=C/c1cccc([N+](=O)[O-])c1)c1ccc(Br)cc1 | - | - | - | 57 | - | -
Cn1c(=O)c2c(nc(CN3CCc4ccccc4C3)n2CCCO)n(C)c1=O | - | - | - | - | - | -
COc1ccc(C2=Nn3c(nnc3C3CCCCC3)SC2)cc1 | . | - | . | . | - | .
O=C(c1ccco1)[C@@H]1[C@@H]2C(=O)N(c3ccccc3)C(=O)[C@@H]2C2c3ccccc3C=CN21 (some centres undefined) | - | 96 | - | - | - | -
Cc1cc2oc(=O)cc(CN3CCOCC3)c2cc1Cl | - | - | - | 54 | - | -
O=C(/C=C/NNC(=O)c1ccccc1)c1ccccc1 | - | - | - | 52 | - | -
COc1ccc(/C=C2/CCCC(C(=O)C(F)(F)F)=C2O)cc1OC | - | - | 210.6 | - | - | -
O=C(Cc1ccc2c(c1)OCCO2)N/N=C/c1ccco1 | - | - | - | . | - | -
Cc1c(/C=N/NC(N)=O)c2ccccn2c1C(=O)c1ccc(F)cc1 | - | - | - | - | - | -
CC(=O)N(C1=C(N)C(=O)c2ccccc2C1=O)C(C)C | - | - | - | - | - | -
Cc1c(Br)c([N+](=O)[O-])nn1CC(=O)N(C)Cc1ccccc1 | - | - | - | - | - | -
C#CCN(C[C@@H](CC(C)C)NC(=O)OC(C)(C)C)S(=O)(=O)c1ccc(Br)cc1F | - | - | - | . | - | 53
O=S1(=O)C=CCN1Cc1cn(Cc2ccc(F)cc2)nn1 | . | - | . | . | - | .
CCOC(=O)[C@@]12CCC3=C1N(CCC3)C(=O)[C@H](CC(=O)NCCc1ccccc1OC)C2 | . | - | . | . | - | .
COc1cc(OC)cc(C(=O)NNC(=O)c2ccccn2)c1 | - | - | - | - | 25 | -
O=C(N/N=C/c1ccc(-c2ccccc2[N+](=O)[O-])o1)c1cncc(Br)c1 | - | - | - | - | - | -
Cc1ccc(OCC(=O)Nc2ccc(S(=O)(=O)Nc3ccccn3)cc2)c(C)c1 | - | - | - | 56 | - | -
CCOC(=O)[C@@]12CCC3=C1N(CCC3)C(=O)[C@H](CC(=O)N1CCC(c3ccccc3)CC1)C2 | . | - | . | . | - | .
